Reference: PubChem BioAssay (NCATS)
Inconclusive results are not listed. A call without a number means that no potency is given here. Active and inactive are the calls of the source. Calls follow the shape of the dose curve; as a rule, active = well fitted curve in either direction with a large enough effect (not every such curve was filed as active); inconclusive = small, poorly fitted or top-dose-only effect, or another doubt; inactive = flat fitted curve, though single readings scatter.

The molecules below were run against Mitogen-activated protein kinase 10 (Mus musculus) (UniProt Q61831) (assay: JNK3 AlphaScreen Assay (AID 530;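 also: kinase came from lysate of stimulated human HepG2 cells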)). Settings: JNK3 lysate, c-Jun phosphorylation; series mostly up to 57.1 µM.
Excerpt: NIH Chemical Genomics Center [NCGC]
NIH Molecular Libraries Screening Centers Network [MLSCN]
The c-jun N-terminal kinase (JNK) family are serine/threonine protein kinases that phosphorylate c-jun, a component of the transcription factor […] (AP-1). JNK kinases are members of the mitogen-activated protein kinase family including the extracellular regulated kinases and p38 kinases. Three JNK genes (JNK 1, 2, and 3) have been identified in humans so far. JNK1 and JNK2 have a broad distribution and JNK3 is primarily found in neuronal tissues and cardiac myocytes.
JNK3 has been under consideration as a target for the treatment of neurodegenerative disorders. […] JNK pathway is also involved in pathological process in a mouse model of Parkinson's disease (Xia et al., 2001).
Given these potential tissue distributions and links to neuroprotection, JNK3 inhibitors should provide useful investigational tools to study the role of this kinase in several diseases including, arthritis, stroke, myocardial infarction, ischemic injury and Parkinson's disease.
A homogeneous AlphaScreen is developed to measure the activity of JNK3. AlphaScreen is a two bead-based proximity-dependent chemical energy transfer luminescent assay platform. The phosphorylation of a biotinylated c-jun substrate by JNK3 can be detected with an antibody raised against phosphorylated c-jun. This process brings streptavidin donor beads and Protein-A acceptor beads to within a proximity range of <200 nm, and subsequently lead a chemical luminescent reaction upon exciting donor beads with 680 nm laser excitation light. Inhibition of JNK3 activity by small molecules and subsequent decrease in the antibody binding to biotinylated c-jun could attenuate or abolish this chemical luminescent reaction.
Yang DD, Kuan CY, Whitmarsh AJ, Rincon M, Zheng TS, Davis RJ, Rakic P and Flavell RA (1997) Absence of excitotoxicity-induced apoptosis in the hippocampus of mice lacking the Jnk3 gene. Nature 389:865-870. [PMID: 9349820]
Herdegen T, Claret FX, Kallunki T, Martin-Villalba A, Winter C, Hunter T, and Karin M (1998) Lasting N-terminal phosphorylation of c-Jun and activation of c-Jun N-terminal kinases after neuronal injury. J.Neurosci. 18:5124-5135. [PMID: 9651196]
Xia XG, Harding T, Weller M, Bieneman A, Uney JB and Schulz JB (2001) Gene transfer of the JNK interacting protein-1 protects dopaminergic neurons in the MPTP model of Parkinson's disease. Proc.Natl.Acad.Sci.U.S.A. 98:10433-10438.
NCGC Assay Protocol Summary:
GST-cJun (1-79) (Stratagene, La Jolla CA, #205145) was biotnylated by PerkinElmer (PerkinElmer-BioSignalInc. Montreal, Canada) and was detectable by the streptavidin Donor beads. Anti-(phospho)cJun (Ser73) antibody was from UpState (Charlottesvilles, VA, #06-659). JNK3-containing lysates were generated from HepG2 cells and pre-activated by interleukin1-beta and tumor necrosis factor alpha. All reagents were stored at -20 C before using. Phosphorylated biotinylated-GST-cJun was recognized by Anti-(phospho)cJun (Ser73) antibody and this process brings acceptor and donor beads together. Therefore JNK3 phosphorylation of cJun can be measured by Alpha reading by EnVision (PerkinElmer, Boston, MA).
The composition of kinase buffer was (in mM) 20 tris- HCl (pH 7.6) 10 MgCl2, 1 DTT, and 0.1 Na3VO4 and 0.01% Tween-20. Beads were diluted in detection buffer containing (in mM) 20 tris-HCl (pH 7.7), 20 NaCl and 80 EDTA and 0.3% BSA. The assay was performed at room temperature. All compounds were screened as titrations from 0.6 nM to 46 uM final concentration. The assay was performed in 1536-well format (white solid bottom and untreated) as follows:
Sequence,Parameter,Value,Description
1,Reagent,3 uL,Biotin-GST-cJun, Anti-(phospho)cJun and pre-activated JNK3-containing lysates
2,Compound,23 nL,Final concentration was 0.6nM to 46uM
3,Time,15 minutes,Room Temperature
4,Reagent,1 uL,ATP final concentration 10uM
6,Reagent,0.5 uL,2ng/well bead mixture
[…]

| Structure (SMILES) | Potency |
| --- | --- |
| CNCC[C@H](Oc1ccccc1OC)c1ccccc1 | inactive |
| N[C@H](C(=O)O)[C@H](OCc1ccccc1)C(=O)O | inactive |
| CCC(=O)N[C@@H]1Cc2ccccc2[C@@H](c2ccccc2)C1 | inactive |
| C[C@H](O)CO[C@H]1[C@H]2O[C@H]3[C@H](O)[C@@H](O)[C@@H](O[C@H]4[C@H](O)[C@@H](O)[C@@H](O[C@H]5[C@H](O)[C@@H](O)[C@@H](O[C@H]6[C@H](O)[C@@H](OC[C@H](C)O)[C@@H](O[C@H]7[C@H](O)[C@@H](OC[C@H](C)O)[C@@H](O[C@H]8[C@H](O)[C@@H](O)[C@@H](O[C@@H]([C@@H]1O)[C@@H](CO)O2)O[C@@H]8CO)O[C@@H]7CO)O[C@@H]6CO)O[C@@H]5CO)O[C@@H]4CO)O[C@@H]3CO | inactive |
| COC(=O)C1=C(C)NC(C)=C([N+](=O)[O-])[C@H]1c1ccccc1C(F)(F)F | inactive |
| CC[C@]1(O)C[C@@H]2CN(CCc3c([nH]c4ccccc34)[C@](C(=O)OC)(c3cc4c(cc3OC)N(C)[C@H]3[C@](O)(C(=O)OC)[C@@H](C(=O)OC)[C@@]5(CC)C=CCN6CC[C@@]43[C@@H]65)C2)C1 | inactive |
| CCS(=O)(=O)N1CCC[C@H]2CN3CCc4cc(OC)ccc4[C@@H]3C[C@@H]21 | inactive |
| COc1ccc(NC(=O)c2ccc(-c3ccc(-c4noc(C)n4)cc3C)cc2)cc1OCCN(C)C | inactive |
| C1CCC(N=C(NC23CC4CC(CC(C4)C2)C3)N2CCOCC2)CC1 | inactive |
| C=C[C@@]1(C)CC(=O)[C@@]2(O)[C@@]3(C)[C@@H](O)CCC(C)(C)[C@@H]3[C@H](OC(=O)CCN(C)C)[C@H](OC(C)=O)[C@@]2(C)O1 | inactive |
| N[C@]1(C(=O)O)CCc2cc(P(=O)(O)O)ccc21 | inactive |
| CCNCCCNCCCCNCCCNCC | inactive |
| CC1(C)CO[C@H](CC(=O)O)CN1 | inactive |
| COc1ccccc1NC(=O)Nc1nc(-c2cccnc2)nc2ccccc12 | inactive |
| CC(=O)O[C@H](CC(=O)O)C[N+](C)(C)C | inactive |
| CC(=O)[C@H](CC(C)C)NC(=O)[C@@H](CC(C)C)NC(=O)[C@H](CC(C)C)NC(=O)OCc1ccccc1 | inactive |
| c1ccc(N2CCN(CCCOc3ccc4c(c3)OCO4)CC2)cc1 | inactive |
| CCCn1c(=O)[nH]c2nc(-c3ccc(S(=O)(=O)O)cc3)[nH]c2c1=O | inactive |
| CC1=C(\C=C/C(C)=C/C=C\C(C)=C\C(=O)O)C(C)(C)CCC1 | inactive |
| CC(C)[C@@H]1C(=O)N(S(C)(=O)=O)[C@H]2CCN(C(=O)/C=C\CN3CCCCC3)[C@@H]12 | inactive |

| Structure (SMILES) | Potency |
| --- | --- |
| COc1cc2nc(N3CCN(C(=O)[C@H]4CCCO4)CC3)nc(N)c2cc1OC | inactive |
| CC(C)C[C@H](NC(=O)N1CCCCCC1)C(=O)N[C@H](Cc1cn(C)c2ccccc12)C(=O)N[C@H](Cc1ccccn1)C(=O)O | inactive |
| COc1ccccc1N1CCN(C[C@@H](O)COc2cccc3ccccc23)CC1 | inactive |
| OC[C@H]1NC[C@H](O)[C@@H](O)[C@H]1O | inactive |
| C[C@@H](CCc1ccc(O)cc1)NCCc1ccc(O)c(O)c1 | inactive |
| Cc1nc2c(O)cccc2c(=O)[nH]1 | inactive |
| CCn1c(=O)[nH]c2ccccc21 | inactive |
| CC(C)[C@@H]1[C@H]2CC[C@H](C2)[C@H]1N | inactive |
| COc1ccc(C(OCCN2CCC[C@@H](C(=O)O)C2)(c2ccc(OC)cc2)c2ccc(OC)cc2)cc1 | inactive |
| N[C@@H](C(=O)O)c1cc(O)ccc1Cl | inactive |
| COc1cc(CNC(=O)CCCC/C=C\C(C)C)ccc1O | inactive |
| O=C(O)/C=C1\CCCc2ccccc2[C@H]1O | inactive |
| CCn1ccnc1C[C@@H]1COc2ccccc2O1 | inactive |
| CCCCCCCCCCCCCCCC(=O)O[C@H](CC(=O)O)C[N+](C)(C)C | inactive |
| Clc1ccccc1CNCC1CCC(CNCc2ccccc2Cl)CC1 (stereo not given) | inactive |
| COc1cc(N)c(Cl)cc1C(=O)CCC1CCN(CCNS(C)(=O)=O)CC1 | inactive |
| CC[C@H](C)N(C)C(=O)c1cc2ccccc2c(-c2ccccc2Cl)n1 | inactive |
| CC(C)C[C@H]1C(=O)N2CCC[C@@H]2[C@]2(O)O[C@](NC(=O)[C@@H]3C=C4c5cccc6[nH]c(Br)c(c56)C[C@H]4N(C)C3)(C(C)C)C(=O)N12 | inactive |
| NCCOB(c1ccccc1)c1ccccc1 | inactive |
| COc1ccc(-c2ccc(=N)n(CCCC(=O)O)n2)cc1 | inactive |
